Measured values taken from the supplement of paper PMC10646978.
± gives the standard deviation.

Experiments:
Settings in all cases: modulator concentration 10 µM
[1] = tested on: RAW-Dual (murine macrophage reporter line); experiment: NF-kB reporter (SEAP) activity fold change vs agonist alone; higher = enhanced NF-kB activity
Procedure, shortened: (§1)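 RAW-Dual murine macrophage reporter cells were plated at 50 000 per well in 384-well plates, pin-transferred compound to 10 μM final, and pre-incubated for 1 hour at 37 °C before a PRR agonist was added and the cells incubated overnight. NF-κB activity was read from supernatant SEAP with QUANTI-Blue at 620 nm absorbance, and IRF activity from Lucia luciferase with QUANTI-Luc by luminescence. Each signal was expressed as fold change by dividing by the mean agonist-only control on the same plate. Two replicate plates were averaged, with errors obtained by propagation.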

[2] = tested on: RAW-Dual (murine macrophage reporter line); experiment: IRF reporter (Lucia luciferase) activity fold change vs agonist alone; higher = enhanced IRF activity
Procedure, shortened: as §1

[3] = tested on: RAW-Dual (murine macrophage reporter line); experiment: viability score (confluency relative to resting cells, overnight) (fraction); higher = more viable, active = viable (0.7 or more)
Procedure, shortened: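 RAW-Dual macrophages in 384-well plates were incubated overnight with compound, final concentration 10 μM. Confluency images from IncuCyte were processed in IncuCyte software into two masks covering all imaged wells. The viability score is each well's confluency relative to resting cells, and a compound met the cutoff when both masks exceeded 70% of resting cells.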

[4] = agonist: CpG ODN 1826 0.5 ug/mL

SMILES	NF-kB reporter [1, 4]	NF-kB reporter ([1]; agonist: LPS 0.1 ug/mL)	NF-kB reporter ([1]; agonist: MPLA […])	IRF reporter ([2]; agonist: 3'3'-cGAMP 10 ug/mL)	IRF reporter ([2]; agonist: LPS 0.1 ug/mL)	IRF reporter ([2]; agonist: MPLA […])	viability score [3]
COc1c(Cl)ccc(Cl)c1C(=O)NCc1ccccc1	0.812 ± 0.13	1.01 ± 0.12	1.06 ± 0.11	1.15 ± 0.03	1.25 ± 0.14	1.33 ± 0.25	1 (active)
c1ccc2[nH]c(-c3cscn3)nc2c1	1.14 ± 0.16	1.16 ± 0.21	0.915 ± 0.055	0.81 ± 0.037	1.17 ± 0.17	1.04 ± 0.13	0.995 (active)
O=C(NN=Cc1ccc([N+](=O)[O-])o1)c1ccc(O)cc1	2.16 ± 0.17	1.49 ± 0.097	1.62 ± 0.066	0.956 ± 0.063	1.77 ± 0.18	1.22 ± 0.22	0.938 (active)
Cc1cc(OC2CN(C(=O)Cc3noc4ccccc34)C2)cc(=O)n1C1CC1	1.18 ± 0.072	1.08 ± 0.088	0.996 ± 0.043	0.919 ± 0.072	1 ± 0.061	0.957 ± 0.14	0.999 (active)
CCN(CC)c1ccc2cc(-c3nnc(NCc4ccccc4)s3)c(=O)oc2c1	1.12 ± 0.15	1.14 ± 0.072	0.912 ± 0.07	0.598 ± 0.026	1.47 ± 0.25	1.28 ± 0.22	0.997 (active)
Cc1ccc(S(=O)(=O)n2c(C)nc3ccccc32)cc1	1.13 ± 0.22	1 ± 0.18	0.897 ± 0.089	0.969 ± 0.025	1.2 ± 0.13	1.27 ± 0.13	0.959 (active)
CC(=O)SCC(Cc1ccccc1)C(=O)NCC(=O)OCc1ccccc1 (centres undefined)	1.01 ± 0.075	0.997 ± 0.07	0.99 ± 0.045	0.967 ± 0.08	0.76 ± 0.027	0.785 ± 0.087	1 (active)
